In the library only some 11% were active in any assay of this set; here they are far more common.
JMJD2A Tudor inh: qHTS Assay for Inhibitors of JMJD2A-Tudor Domain | Lysine-specific demethylase 4A (Homo sapiens), O75164 | AlphaScreen JMJD2A-Tudor / H3K4me3 peptide binding | Potency, µM (highest dose often 114 µM), usual class: inhibitors | hit rate 4.4% among 390,000 | AID 504339, 2011; note: nearly all actives have a fitted effect of over 50% in size
G9a inh: qHTS Assay for Inhibitors of Histone Lysine Methyltransferase G9a; Histone-lysine N-methyltransferase EHMT2 (Homo sapiens), Q96KQ7; hit rate 8.8% among 350,000; Potency, µM (highest dose often 102 µM), hits mostly inhibitors; G9a H3K9 monomethylation, AlphaScreen, 2 h; note: nearly all actives have a fitted effect of over 75% in size
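Enzyme 20 nM + cpd, 15 min RT; add b-H3K9 pep 500 nM / SAM 20 uM; 2 h RT; anti-H3K9me1 Ab 0.5 ug/mL + SA donor / anti-rabbit acceptor beads 20 ug/mL each, 10 min; AlphaScreen read.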
L3MBTL1 block: qHTS Assay for the Inhibitors of L3MBTL1. Lethal(3)malignant brain tumor-like protein 1 (Homo sapiens), Q9Y468. AlphaScreen L3MBTL1–H3K9me1 peptide binding. Potency, µM (titrated, usually from 57.1 µM), hits mostly inhibitors. hit rate 0.66% among 230,000; note: nearly all actives have a fitted effect of over 60% in size
Target sequence (Q9Y468 whole entry, looked up): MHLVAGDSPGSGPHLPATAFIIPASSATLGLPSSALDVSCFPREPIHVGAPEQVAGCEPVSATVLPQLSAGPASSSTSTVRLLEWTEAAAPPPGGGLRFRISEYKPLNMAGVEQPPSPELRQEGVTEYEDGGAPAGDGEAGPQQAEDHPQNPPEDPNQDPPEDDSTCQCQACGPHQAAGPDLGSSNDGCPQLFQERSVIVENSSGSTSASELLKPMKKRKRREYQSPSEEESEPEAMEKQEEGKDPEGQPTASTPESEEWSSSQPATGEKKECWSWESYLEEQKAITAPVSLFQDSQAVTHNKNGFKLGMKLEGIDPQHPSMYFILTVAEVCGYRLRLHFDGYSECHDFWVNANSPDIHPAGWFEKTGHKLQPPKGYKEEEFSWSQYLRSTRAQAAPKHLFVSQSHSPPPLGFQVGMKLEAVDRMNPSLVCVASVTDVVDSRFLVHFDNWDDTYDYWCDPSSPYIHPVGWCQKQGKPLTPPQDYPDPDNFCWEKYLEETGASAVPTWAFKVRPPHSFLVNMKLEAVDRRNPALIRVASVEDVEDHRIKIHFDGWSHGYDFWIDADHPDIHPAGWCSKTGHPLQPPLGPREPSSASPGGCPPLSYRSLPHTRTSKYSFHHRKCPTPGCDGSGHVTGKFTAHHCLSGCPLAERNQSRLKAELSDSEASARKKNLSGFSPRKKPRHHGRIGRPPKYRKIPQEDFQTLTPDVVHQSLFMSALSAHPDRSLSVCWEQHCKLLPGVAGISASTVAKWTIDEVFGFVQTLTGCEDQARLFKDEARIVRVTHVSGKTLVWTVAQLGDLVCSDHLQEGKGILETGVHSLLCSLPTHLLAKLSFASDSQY
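L3MBTL1 50 nM + b-AHA-H3(1-15)K9me1 75 nM, 30 min RT; compound added, 30 min RT; streptavidin donor/Ni-chelate acceptor beads 10 ug/mL each final, 30 min RT dark; AlphaScreen read.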
HP1b chromo inh: HTS for Inhibitors of HP1-beta Chromodomain Interactions with Methylated Histone Tails | Chromobox protein homolog 1 (Homo sapiens), P83916 | AlphaScreen HP1-beta / biotin-H3K9me3 peptide binding | Potency, µM (titrated, usually from 114 µM), usual class: inhibitors | hit rate 0.56% among 390,000 | AID 540317, 2011; note: nearly all actives have a fitted effect of over 70% in size
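AlphaScreen: HP1-beta (50 nM) preformed 30 min with biotin-H3(1-18)K9me3 peptide (50 nM) in PBS pH 7.4, 0.01% Tween-20. Compound added for 30 min at RT, then streptavidin donor/nickel chelate acceptor beads (10 ug/mL) for 30 min.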
BAZ2B block: qHTS Assay for Inhibitors of BAZ2B; AlphaScreen BAZ2B-H3K14Ac peptide displacement; AID 504333, 2011; Potency, µM (titrated, usually from 114 µM), actives largely listed as inhibitors; hit rate 4.4% among 360,000; note: nearly all actives have a fitted effect of over 60% in size
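BAZ2B (50 nM) with biotin-H3(5-23)K14Ac peptide (50 nM) in PBS pH 7.4, 0.01% Tween-20, preformed 30 min, then compound 30 min at room temperature; top concentration 110uM. AlphaScreen streptavidin donor/nickel chelate acceptor beads (10 ug/mL final), 20 min dark, signal read.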
A number is an active result; i = inactive; ? = inconclusive; nt = not tested or not shown; ! = a repeat was not active; [ ] = dose if it differs, or a comment. Calls come from the whole dose curve; as a rule, active = well fitted inhibition curve with a large enough effect; inconclusive = small, poorly fitted or top-dose-only effect; inactive = no such curve, though single readings can be large or run the other way.

SMILES | JMJD2A Tudor inh | G9a inh | L3MBTL1 block | HP1b chromo inh | BAZ2B block
OCCN1CCN(CC/C=C2/c3ccccc3Sc3ccc(Cl)cc32)CC1 | ? | 16µM | i | i | ?
CCOc1nc2c(c(-c3cccs3)c1C#N)Cc1ccccc1-2 | i | i | i | i | i
O=C(NCc1cccnc1)c1cc(-c2ccco2)on1 | i | 40µM | i | i | i
O=C(NCC(=O)N(c1ccc(F)cc1)C(C(=O)NC1CCCCC1)c1ccncc1)c1ccco1 (stereo unspecified) | i | i | nt | i | i
Cc1cc(O)c(C(C)C)cc1N=Cc1ccc(N(C)C)cc1 | 50µM | nt | nt | 45µM | nt
Cc1ccc(C2=NS(=O)(=O)N(C)C(C(=O)Nc3ccc(F)cc3F)=C2)cc1 | ? | 71µM | i | i | i
CC(OC(=O)Cc1n[nH]c(=O)c2ccccc12)C(=O)Nc1cccc([N+](=O)[O-])c1 (stereo unspecified) | i | i | ? | i | i
CC(=O)Nc1ccc(S(=O)(=O)c2cc(O)ccc2O)cc1 | i | 13µM | i | ? | i
CC(=O)N1c2ccc(S(=O)(=O)NCC3CCC(C(=O)Nc4cc(C)ccn4)CC3)cc2CC1C (stereo unspecified) | i | i | nt | i | i
CCS(=O)(=O)N1CCN(Cc2ccncc2)CC1 | 3.55µM | 14.1µM | i | 50.1µM | 35.5µM
Cc1oc(-c2ccccc2F)nc1CS(=O)CC(=O)NC1CCCC1 (stereo unspecified) | i | ? | nt | i | i
COc1cc(-c2nc3ccccn3c2/N=C/c2cc(OC)c(OC)c(OC)c2)ccc1O | 44.7µM | nt | nt | i | nt
COc1ccc(C(=O)OCC(=O)c2ccc(S(=O)(=O)N3CCCCC3)cc2)c(OC)c1 | i | ? | i | i | i
O=C(c1ccc(Cn2c(=S)[nH]c3ccc(N4CCOCC4)cc3c2=O)cc1)N1CCC(N2CCCCC2)CC1 | i | 39.8µM | i | i | i
Cc1cccc(N(C)C(=O)Cc2c(C(=O)O)[nH]c3ccccc23)c1 | i | i | nt | i | i
Cc1ccc(S(=O)(=O)OCC(=O)Nc2ccc(C(=O)O)c(O)c2)cc1 | 20µM | nt | nt | i | nt
O=C1C(Cl)=C(N2CCN(c3ccccc3[N+](=O)[O-])CC2)C(=O)c2ccccc21 | 5µM | 7.9µM | ? | 8.9µM | 2.5µM
CCCCC(CCc1ccccn1)C(=O)c1ccccc1 (stereo unspecified) | i | nt | nt | i | nt
OCCN=c1cc(-c2ccccc2)oc2ccc(Cl)cc12 | i | i[0.501 µM] | i | i | ?
CC1(C)CN=C(c2ccccc2)NC1 | i | nt | nt | i | nt
NCCNc1ccc(C(=O)N2c3ccccc3Sc3ccccc32)cc1[N+](=O)[O-] | ? | ? | i | i | 40µM
O=C(O)c1cccc(-n2cccc2/C=C2/SC(=O)N(CC(=O)N3CCCC3)C2=O)c1 | 40µM | 45µM | nt | ? | 50µM
CC1=C(C(=O)Nc2ccc(Cl)cc2)C(c2cccs2)n2nc(SCc3cccc(C)c3)nc2N1 (stereo unspecified) | i | i | nt | i | i
CCOc1ccc2nc(NC(=O)CSc3nc4c(c(=O)n(C)c(=O)n4C)n3C(C)C)sc2c1 | i | i | i | i | i
CCOc1cc(-c2nc(-c3ccc(-c4ccc(C)cc4)nc3OC)no2)cc(OCC)c1OCC | i | i | nt | i | i
SMILES | JMJD2A Tudor inh | G9a inh | L3MBTL1 block | HP1b chromo inh | BAZ2B block
COc1ccc(NC(=O)N2CCN(c3nc(-c4cccc(OC)c4)cs3)CC2)cc1 | i | 12.6µM | i | i | ?
c1ccc(-c2nc3nonc3nc2-c2ccccc2)cc1 | 40µM | 14µM | ? | ? | 28µM
O=[N+]([O-])c1ccc(C2Oc3ccccc3C3CC(c4ccccc4)=NN32)s1 (stereo unspecified) | nt | 10µM | i | nt | ?
Cc1cc(NC(=O)CN2C(=O)c3ccccc3S2(=O)=O)no1 | i | 25µM | nt | i | i
Cc1onc(-c2c(F)cccc2Cl)c1C(=O)ONC(=O)c1ccco1 | 40µM | 50µM | nt | i | i
CCN1CCN(c2oc(/C=C/c3ccc(OC)c(OC)c3)nc2C#N)CC1 | i | i | nt | i | i
O=C(CSc1nn(-c2ccc(Cl)cc2)c(=S)s1)N1CCN(C(=O)c2ccco2)CC1 | i | 79.4µM | i | i | i
O=C(CSc1nc2sc3c(c2c(=O)n1-c1ccccc1)CCCC3)N/N=C/c1ccc(C(=O)O)cc1 | 79.4µM | i | nt | 79.4µM | i
CCOC(=O)c1ccc2nc(C)cc(Nc3ccc(OC(C)C)cc3)c2c1 | i | i | nt | i | i
O=[N+]([O-])c1ccc(Cl)c2c1C1C=CCC1C(c1ccccn1)N2 (stereo unspecified) | 40µM | 20µM | ? | ? | 45µM
Nc1nn(-c2ccccc2)c(N)c1N=Nc1cccc(F)c1 | 35µM | 20µM | i | ? | 35µM
O=C(NC(=S)Nc1ccc(Cc2ccncc2)cc1)c1ccccc1F | i | 79.4µM | i | i | i
Cc1ccc(C(=O)N2NC(c3ccc(F)cc3)C3C(=O)N(c4ccc(C)c(C)c4)C(=O)C32)cc1 (stereo unspecified) | i | 56µM | ? | i | i
CCOc1ccc(OCC)c(NC(=O)c2csc3c2CCCC3)c1 | i | i | nt | i | i
COc1ccc(CCNC(=O)CCCn2c(=O)c3ccccc3n(Cc3cccc(Cl)c3)c2=O)cc1OC | i | i | nt | i | i
N#Cc1c2n(c3c(=S)nc[nH]c13)CCCCC2 | 35µM | nt | i | i | i
COc1ccc(OC)c(CNS(=O)(=O)c2ccc3c(c2)oc(=O)n3C)c1 | i | i | nt | i | i
Cn1cnnc1SCC(=O)c1cc2ccccc2o1 | i | ? | i | i | i
CCN(CC)c1ccc(NC(=S)NC(=O)C2CCC2)cc1 | 45µM | 40µM | nt | ? | 22µM
O=c1[nH][nH]c(C(F)(F)F)c1C=Nc1cccc(Cl)c1 | i | ? | i | i | i
Cc1ccc(C(=O)C2=C(O)C(=O)N(Cc3ccco3)C2c2cccc(Br)c2)o1 (stereo unspecified) | ? | ? | nt | i | ?
O=C(CNC(=O)Cc1ccc(Cl)cc1)NCc1ccco1 | i | i | i[11.4 µM] | i | i
CC(C)C[C@@H](CNCC(=O)[C@H](CC(C)C)NC(=O)c1[nH]cnc1C(=O)N[C@H](CN)CC(C)C)NC(=O)c1nc[nH]c1C(=O)N[C@@H](Cc1ccccc1)C(=O)O | ? | nt | nt | i | nt
COc1ccc(/C=C/C(=O)Oc2ccc(/C=N/NC(=O)COc3c(C)cccc3C)cc2)cc1 | nt | i | i | nt | i
C[C@]12CC[C@@H]3c4ccc(O)cc4CC[C@H]3[C@@H]1CC[C@@H]2O | i | 20µM! | i | i | i
NC(=O)C[n+]1cccc2ccccc21 | 22µM | ? | i | i | i
O=C(CSc1nc2c(cnn2-c2ccc(F)cc2)c(=O)[nH]1)N1CCOCC1 | i | 79.4µM | i | i | i
CC(C)CN1CCC(C(=O)NCC2CCCO2)CC1 (stereo unspecified) | 7.1µM | 10µM | i | ? | 56µM

Source: PubChem
